Results reported in PubChem BioAssay (Tox21).
Records with an inconclusive call do not appear. The source made the active and inactive calls. Unless noted, the call rests on the fitted dose curve; in most records, active means well fitted curve in the direction sought with a large enough effect in the repeat runs; inconclusive means weak or mixed curves; inactive means no such curve, though single readings can be large; an effect the other way counts as inactive or inconclusive.

Tests used:
[1] = qHTS assay to identify aromatase inhibitors - cell viability counter screen (AID 743084);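 further: cells stimulated with testosterone during compound exposure; nearly all actives have a fitted effect of over 55% in size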
[2] = qHTS assay to identify small molecule antagonists of the peroxisome proliferator-activated receptor gamma (PPARg) signaling pathway - cell viability counter screen (AID 743194); conditions: Potency: co-treated with 50 nM rosiglitazone unless noted; further: nearly all actives have a fitted effect of over 55% in size
In short: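 PPARg-UAS-bla HEK293H cells were plated, rested 5 h at 37 C, then treated with compounds plus rosiglitazone (50 nM final) for 17 h at 37 C; viability was then read by CellTiter-Glo luminescence after 30 min at room temperature.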

[3] = qHTS assay for small molecule agonists of the antioxidant response element (ARE) signaling pathway - cell viability counter screen (AID 743203; calls by dose curve; further: nearly all actives have a fitted effect of over 55% in size; further: potency means the concentration at half of the fitted maximal effect)
In short: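 ARE-bla HepG2 cells were plated, rested 5 h at 37C/5% CO2, then exposed to compounds in DMSO for 16 h. Viability was read as CellTiter-Glo luminescence after 30 min at room temperature, in the same wells as the ARE screen.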

[4] = qHTS assay for small molecule activators of the heat shock response signaling pathway - cell viability counter screen (AID 743209); further: nearly all actives have a fitted effect of over 50% in size; further: potency means the concentration at half of the fitted maximal effect
In short: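 HSE-bla HeLa cells plated overnight, then exposed to Tox21 compounds (23 nL in DMSO) for 5 h at 37 C. After the bla reporter read, CellTiter-Glo was added in the same wells and luminescence read after 30 min at room temperature.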

[5] = qHTS assay to identify small molecule agonists of the peroxisome proliferator-activated receptor delta (PPARd) signaling pathway - cell viability counter screen (AID 743211); further: nearly all actives have a fitted effect of over 55% in size
In short: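 Tox21 library compounds, delivered in DMSO, were incubated 17 h with PPARd-bla HEK293H cells; cytotoxicity was taken from CellTiter-Glo luminescence read 30 min after reagent addition.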

[6] = target: Peroxisome proliferator-activated receptor delta (Homo sapiens) (UniProt Q03181); assay: qHTS assay to identify small molecule agonists of the peroxisome proliferator-activated receptor delta (PPARd) signaling pathway (AID 743212; calls by dose curve)
In short: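 A PPARd-bla HEK293H line with beta-lactamase under an Upstream Activator Sequence is treated with compounds at 37 C. Substrate loading for 2 h at room temperature precedes the fluorescence measurement.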

[7] = target: Peroxisome proliferator-activated receptor delta (Homo sapiens) (UniProt Q03181); assay: qHTS assay to identify small molecule antagonists of the peroxisome proliferator-activated receptor delta (PPARd) signaling pathway (AID 743215; active means well fitted inhibition curve with a large enough effect in the signal ratio in the repeat runs, not every such curve was filed as active; the % refers to the signal ratio;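 further: cells stimulated with agonist L165041 at 300 nM final during compound exposure; series mostly up to about 62 µM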)
In short: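 PPARd-bla HEK293H cells (UAS-bla reporter) preincubated 5 h, then given compound plus 300 nM final L165041 agonist for 17 h at 37 C. Beta-lactamase activity read by LiveBLAzer B/G FRET substrate fluorescence after 2 h at room temperature.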

[8] = target: Bile acid receptor (Homo sapiens) (UniProt Q96RI1); assay: qHTS assay to identify small molecule antagonists of the farnesoid-X-receptor (FXR) signaling pathway (AID 743217; active means well fitted inhibition curve with a large enough effect in the signal ratio in the repeat runs, not every such curve was filed as active; the % refers to the signal ratio)
In short: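 FXR-UAS-bla HEK 293T cells (beta-lactamase reporter) given compound plus chenodeoxycholic acid (50 uM final), 16 h at 37C. LiveBLAzer B/G FRET substrate added for 2 h at room temperature; fluorescence read.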

[9] = qHTS assay to identify small molecule agonists of the farnesoid-X-receptor (FXR) signaling pathway - cell viability counter screen (AID 743218); further: nearly all actives have a fitted effect of over 45% in size; further: potency means the concentration at half of the fitted maximal effect
In short: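 FXR-UAS-bla HEK 293T cells exposed to compounds for 16 h at 37C. Cytotoxicity read in the same wells by CellTiter-Glo luminescence after 30 min at room temperature, following the beta-lactamase FRET read.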

[10] = qHTS assay to identify small molecule antagonists of the farnesoid-X-receptor (FXR) signaling pathway - cell viability counter screen (AID 743221; active means well fitted cell-killing curve with a large enough effect in the repeat runs, not every such curve was filed as active; further: nearly all actives have a fitted effect of over 50% in size)
In short: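 Cytotoxicity is taken from ATP luminescence (CellTiter-Glo, 30 min, room temperature) in FXR-bla HEK 293T cells previously incubated 16 h at 37 C with compound and chenodeoxycholic acid at 50 uM final.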

[11] = target: Vitamin D3 receptor (Homo sapiens) (UniProt P11473); assay: qHTS assay to identify small molecule agonists of the vitamin D receptor (VDR) signaling pathway (AID 743222; calls by dose curve)
In short: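 VDR-bla cells plated 4 h at 37 C, then exposed to compounds for 16 h at 37 C. Beta-lactamase reporter activity measured by fluorescence after 2 h room-temperature loading with LiveBLAzer B/G FRET substrate.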

[12] = target: Vitamin D3 receptor (Homo sapiens) (UniProt P11473); assay: qHTS assay to identify small molecule antagonists of the vitamin D receptor (VDR) signaling pathway (AID 743223; active means well fitted inhibition curve with a large enough effect in the signal ratio in the repeat runs, not every such curve was filed as active; the % refers to the signal ratio)
In short: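 Quantitative HTS in VDR-bla reporter cells stimulated with 1alpha,25-dihydroxyvitamin D3, 3 nM final. Compound exposure 16 h, 37C, 5% CO2. Read-out: beta-lactamase FRET substrate fluorescence, 2 h RT.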

[13] = qHTS assay for small molecule agonists of the antioxidant response element (ARE) signaling pathway (AID 743202; active means well fitted activation curve with a large enough effect in the signal ratio in the repeat runs, not every such curve was filed as active; the % refers to the signal ratio; further: potency means the concentration at half of the fitted maximal effect)
In short: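 Compounds delivered in DMSO to ARE-bla HepG2 cells (2,000 cells/well, pre-incubated 5 h) and left 16 h at 37 C. LiveBLAzer B/G FRET substrate then added for 2 h at RT before fluorescence reading.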

[14] = qHTS assay for small molecule activators of the heat shock response signaling pathway (AID 743210; active means well fitted activation curve with a large enough effect in the signal ratio in the repeat runs, with a control signal flat, not every such curve was filed as active; the % refers to the signal ratio;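 further: HeLa cells with beta-lactamase reporter driven by heat shock elements; series mostly up to about 63 µM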)
In short: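 Reporter gene assay: HeLa cells stably bearing an HSE-bla construct, compound treatment 5 h at 37 C, LiveBLAzer substrate 2.5 h at RT, fluorescence intensity.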

[15] = target: Bile acid receptor (Homo sapiens) (UniProt Q96RI1); assay: qHTS assay to identify small molecule agonists of the farnesoid-X-receptor (FXR) signaling pathway (AID 743220; active means well fitted activation curve with a large enough effect in the signal ratio in the repeat runs, not every such curve was filed as active; the % refers to the signal ratio)
In short: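 Beta-lactamase reporter under UAS control in GeneBLAzer FXR HEK 293T cells (5000/well) measured with LiveBLAzer FRET substrate after 2 h at room temperature. Compound exposure lasted 16 h at 37C.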

[16] = target: Aryl hydrocarbon receptor (Homo sapiens) (UniProt P35869); assay: qHTS assay to identify small molecule that activate the aryl hydrocarbon receptor (AhR) signaling pathway (AID 743085); further: nearly all actives have a fitted effect of over 15% in size; further: potency means the concentration at half of the fitted maximal effect;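 on activation: HG2L7.5c1 human HepG2 liver cells with stably integrated DRE-driven firefly reporter; series mostly up to about 70 µM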
In short: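 A multiplexed format paired cell viability (CellTiter-Fluor fluorescence) with AhR-dependent luciferase output (ONE-Glo luminescence) in the same wells of HepG2 DRE-luc cells after 24 h compound exposure at 37C.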

[17] = qHTS assay to identify small molecule that activate the aryl hydrocarbon receptor (AhR) signaling pathway - cell viability counter screen (AID 743086);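 further: HepG2 liver cells carrying the AhR DRE luciferase reporter; series mostly up to about 70 µM; nearly all actives have a fitted effect of over 45% in size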
In short: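 HepG2-AhR-luc (HG2L7.5c1) cells, 4000/well, were preincubated 5 h at 37C, exposed to compound in qHTS format for 24 hr at 37C, then given CellTiter-Fluor for 30 min; viability was read as fluorescence in the reporter wells.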

[18] = target: Peroxisome proliferator-activated receptor gamma (Homo sapiens) (UniProt P37231); assay: qHTS assay to identify small molecule antagonists of the peroxisome proliferator-activated receptor gamma (PPARg) signaling pathway (AID 743191; calls by dose curve; further: nearly all actives have a fitted effect of over 30% in size; further: potency means the concentration at half of the fitted maximal effect)
In short: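 GeneBLAzer PPARg UAS-bla HEK293H cells carrying a UAS-driven beta-lactamase reporter were plated at 3000 cells/well, preincubated 5 h at 37C, then given compound for 17 h at 37C; LiveBLAzer B/G FRET substrate was read after 1 h at room temperature.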

[19] = qHTS assay to identify small molecule antagonists of the peroxisome proliferator-activated receptor delta (PPARd) signaling pathway - cell viability counter screen (AID 743213); further: nearly all actives have a fitted effect of over 50% in size
In short: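 PPARd-bla HEK293H cells (3000/well) got compound plus 300 nM L165041 agonist for 17 h at 37 C. Viability in the same wells came from CellTiter-Glo luminescence after 30 min at room temperature.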

[20] = target: Peroxisome proliferator-activated receptor gamma (Homo sapiens) (UniProt P37231); assay: qHTS assay to identify small molecule agonists of the peroxisome proliferator-activated receptor gamma (PPARg) signaling pathway (AID 743094; active means well fitted activation curve with a large enough effect in the signal ratio in the repeat runs, not every such curve was filed as active; the % refers to the signal ratio)
In short: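 GeneBLAzer PPARg UAS-bla HEK293H cells were plated, rested 5 h, then exposed to compounds for 17 h at 37C. Beta-lactamase activity was read by LiveBLAzer B/G FRET substrate fluorescence after 1 h at room temperature.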

Measured: Potency

Chain of Aryl hydrocarbon receptor (Homo sapiens) (P35869 whole entry, looked up): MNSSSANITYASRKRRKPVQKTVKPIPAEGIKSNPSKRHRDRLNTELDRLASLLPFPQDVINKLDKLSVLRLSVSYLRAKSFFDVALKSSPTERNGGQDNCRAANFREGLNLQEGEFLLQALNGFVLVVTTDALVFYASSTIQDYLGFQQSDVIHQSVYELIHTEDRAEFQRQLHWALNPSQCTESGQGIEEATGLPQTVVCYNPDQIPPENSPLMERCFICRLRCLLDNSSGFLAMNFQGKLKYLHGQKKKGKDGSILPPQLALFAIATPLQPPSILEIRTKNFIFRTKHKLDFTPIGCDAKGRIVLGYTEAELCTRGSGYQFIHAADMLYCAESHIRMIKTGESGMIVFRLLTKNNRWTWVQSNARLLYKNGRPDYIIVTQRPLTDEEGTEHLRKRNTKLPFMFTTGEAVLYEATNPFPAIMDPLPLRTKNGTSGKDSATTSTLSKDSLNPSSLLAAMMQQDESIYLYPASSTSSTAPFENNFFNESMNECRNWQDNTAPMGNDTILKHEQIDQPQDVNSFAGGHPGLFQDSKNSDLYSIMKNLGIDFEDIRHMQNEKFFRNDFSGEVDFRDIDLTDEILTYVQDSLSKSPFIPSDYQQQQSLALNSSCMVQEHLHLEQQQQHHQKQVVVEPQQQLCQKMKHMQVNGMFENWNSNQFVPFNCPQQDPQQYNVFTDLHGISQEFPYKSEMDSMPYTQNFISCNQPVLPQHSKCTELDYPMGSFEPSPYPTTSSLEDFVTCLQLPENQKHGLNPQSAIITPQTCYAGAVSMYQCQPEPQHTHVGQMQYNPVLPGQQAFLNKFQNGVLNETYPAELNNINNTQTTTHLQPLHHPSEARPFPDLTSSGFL
Chain of Peroxisome proliferator-activated receptor gamma (Homo sapiens) (P37231 whole entry, looked up): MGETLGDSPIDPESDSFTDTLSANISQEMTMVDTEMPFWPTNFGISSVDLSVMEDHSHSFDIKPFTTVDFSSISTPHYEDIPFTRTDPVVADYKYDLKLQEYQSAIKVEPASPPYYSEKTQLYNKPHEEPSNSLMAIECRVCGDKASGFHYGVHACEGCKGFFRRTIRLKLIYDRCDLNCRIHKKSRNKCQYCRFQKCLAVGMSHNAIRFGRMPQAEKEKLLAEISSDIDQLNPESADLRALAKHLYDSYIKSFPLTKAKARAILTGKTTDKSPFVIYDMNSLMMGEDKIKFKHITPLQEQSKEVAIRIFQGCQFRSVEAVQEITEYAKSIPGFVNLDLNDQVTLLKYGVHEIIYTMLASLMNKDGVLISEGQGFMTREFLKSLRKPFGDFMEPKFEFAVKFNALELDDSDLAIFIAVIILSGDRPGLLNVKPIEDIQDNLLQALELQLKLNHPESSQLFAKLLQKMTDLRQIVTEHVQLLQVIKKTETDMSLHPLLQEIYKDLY
Chain of Peroxisome proliferator-activated receptor delta (Homo sapiens) (Q03181 whole entry, looked up): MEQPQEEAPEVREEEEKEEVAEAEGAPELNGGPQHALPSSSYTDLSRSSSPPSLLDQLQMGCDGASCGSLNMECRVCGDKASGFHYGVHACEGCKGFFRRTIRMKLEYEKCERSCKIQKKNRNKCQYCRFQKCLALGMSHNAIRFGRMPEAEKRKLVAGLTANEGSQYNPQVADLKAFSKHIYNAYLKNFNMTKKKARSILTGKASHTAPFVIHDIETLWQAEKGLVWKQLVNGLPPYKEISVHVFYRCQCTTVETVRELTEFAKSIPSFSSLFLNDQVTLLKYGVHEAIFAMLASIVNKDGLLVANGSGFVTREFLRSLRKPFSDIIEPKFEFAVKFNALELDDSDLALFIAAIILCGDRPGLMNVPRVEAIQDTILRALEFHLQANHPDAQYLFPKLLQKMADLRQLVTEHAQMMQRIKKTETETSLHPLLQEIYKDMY
Chain of Vitamin D3 receptor (Homo sapiens) (P11473 whole entry, looked up): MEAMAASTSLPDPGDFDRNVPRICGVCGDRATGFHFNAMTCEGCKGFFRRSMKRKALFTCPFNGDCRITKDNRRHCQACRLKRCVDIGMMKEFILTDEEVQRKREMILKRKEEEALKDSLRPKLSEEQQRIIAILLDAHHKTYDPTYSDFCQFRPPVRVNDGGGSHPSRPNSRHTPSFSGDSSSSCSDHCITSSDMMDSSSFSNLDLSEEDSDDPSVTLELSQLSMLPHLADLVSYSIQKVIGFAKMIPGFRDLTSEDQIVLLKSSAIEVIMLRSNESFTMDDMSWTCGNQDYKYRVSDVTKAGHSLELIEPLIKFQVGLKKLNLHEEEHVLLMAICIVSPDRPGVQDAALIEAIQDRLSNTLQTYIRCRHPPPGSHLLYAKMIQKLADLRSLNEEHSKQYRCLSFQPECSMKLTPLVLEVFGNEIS
Chain of Bile acid receptor (Homo sapiens) (Q96RI1 whole entry, looked up): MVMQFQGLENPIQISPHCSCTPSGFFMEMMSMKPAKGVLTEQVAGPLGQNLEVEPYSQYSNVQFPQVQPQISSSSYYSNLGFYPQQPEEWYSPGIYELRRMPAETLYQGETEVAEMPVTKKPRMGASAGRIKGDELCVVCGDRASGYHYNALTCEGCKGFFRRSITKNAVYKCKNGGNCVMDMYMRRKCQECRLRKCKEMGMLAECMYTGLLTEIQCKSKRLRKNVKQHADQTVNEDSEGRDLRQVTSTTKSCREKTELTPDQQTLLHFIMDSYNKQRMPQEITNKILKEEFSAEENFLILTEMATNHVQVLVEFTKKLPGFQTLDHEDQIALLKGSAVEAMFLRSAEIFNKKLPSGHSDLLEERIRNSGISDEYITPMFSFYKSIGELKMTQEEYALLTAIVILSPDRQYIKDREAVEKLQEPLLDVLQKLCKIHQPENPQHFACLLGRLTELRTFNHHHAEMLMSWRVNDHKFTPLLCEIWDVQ

O=c1[nH]c(Cl)c(Cl)cc1Cl
inactive: [1] | [2] | [3] | [4] | [5] | [6] | [7] | [8] | [9] | [10] | [11] | [12]

COP(=S)(OC)Oc1nc(Cl)c(Cl)cc1Cl
inactive: [1] | [13] | [3] | [4] | [14] | [5] | [8] | [9] | [15] | [10]

COP(=O)(OC)O/C(=C\Cl)c1cc(Cl)c(Cl)cc1Cl
active: [18] 4.9 µM
inactive: [16] | [17] | [4] | [14] | [5] | [19] | [8] | [9]

Oc1cc(Cl)c(Cl)c(Cl)c1Cl
active: [16] 11.9 µM | [4] 13.5 µM | [9] 47.8 µM
inactive: [17] | [10]

CCC(C)c1cccc(C(C)CC)c1O (centres undefined)
inactive: [16] | [20] | [18] | [2] | [3] | [4] | [5] | [6] | [7] | [9] | [10] | [11]

O=Cc1ccccc1
inactive: [2] | [13] | [3] | [4] | [5] | [6] | [7] | [8] | [9] | [10] | [11] | [12]

c1ccc(Nc2ccc(Nc3ccccc3)cc2)cc1
inactive: [17] | [2] | [7] | [15] | [10] | [11] | [12]
active: [3] 60.9 µM | [4] 24.4 µM

CC#C[C@]1(O)CC[C@H]2[C@@H]3C[C@H](C)C4=CC(=O)CC[C@]4(C)[C@H]3CC[C@@]21C
inactive: [2] | [3] | [4] | [5] | [19] | [9] | [15] | [10]
active: [13] 23.7 µM

CC1=C2C[C@H]3[C@@H](CC=C4C[C@@H](O)CC[C@@]43C)[C@@H]2CC[C@]12O[C@@H]1C[C@H](C)CN[C@H]1[C@H]2C
inactive: [16] | [2] | [3] | [4] | [14] | [7] | [8] | [10] | [11] | [12]

Nc1cc(Cl)ccc1Cl
inactive: [17] | [2] | [13] | [3] | [4] | [5] | [6] | [19] | [7] | [9] | [10]
